From PubChem BioAssay AID1063 (University of Pittsburgh Molecular Library Screening Center, 2008)
Hit rate of the full screen: of about 200,000 compounds, about 18,000 (9%) were called active. For the sample, actives were picked, then their nearest neighbours and some compounds at random. Values without a mark were called inactive. No stated cut-off is given here; in the data, active means inhibition above about 50%; inactive means the rest.

Experiment: Leishmania major promastigote growth inhibition, primary screen (AID 1063);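 further: promastigotes grown with compound for 44 hours at 28 °C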
Details: Leishmania major promastigotes, resazurin fluorescence viability; at 10 µM; hits give high values

Compound | inhibition
Cc1cccc(N2Cc3ccccc3C2=NC(=O)c2ccc(Cl)nc2)c1 | 4.02%
CC(=O)Oc1ccccc1C1=NN(C(C)=O)C(c2ccccc2)C1 (stereo unspecified) | -5.99%
CC(C)NC(=O)C(=O)NCCN1CCN(S(=O)(=O)c2ccc(Cl)cc2)CC1 | -8.08%
c1ccc2cc3c(NCCN4CCOCC4)ccnc3cc2c1 | 100% (active)
Cc1cccc2c1N(CCOc1ccccc1)C(=O)C2=O | 4.82%
O=C(Nc1cccc(NC(=O)N2CCN(c3ccccc3)CC2)c1)N1CCN(c2ccccc2)CC1 | 35.8%
C=CCOC(=O)C1=C[C@@H](c2ccccc2)C[C@@H](OCc2ccc(CO)cc2)O1 | 13.8%
COc1cccc(/C=C/c2ccc3ccccc3n2)c1OC(C)=O | 75.8% (active)
CCOC(=O)C1CCN(C(=O)Cn2cc(C#N)c3ccccc32)CC1 | 0.22%
Cc1cc2nc(C(F)(F)F)cc(-c3cccs3)n2n1 | 2.4%
CC(=O)c1cc(-c2ccccc2)n(CC(=O)NC2CCCCC2)c1C | -2.4%
COc1cc(/C=N/NC(=O)c2ccccc2)ccc1OS(=O)(=O)c1ccccc1 | 1.2%
CCc1cccc(NC(=O)CCC(=O)O)c1 | 52.3% (active)
COc1ccc(OCC(=O)Nc2ccc(N3CCC(C)CC3)cc2)cc1 | 8.72%
COc1cc(/C=N/O)ccc1OCc1ccc([N+](=O)[O-])cc1 | 51.5% (active)
Nc1nc(NCCCN2CCOCC2)nc(Nc2ccccc2)c1[N+](=O)[O-] | 47.8%
COc1ccc(NC(=O)CN(C)CC(=O)Nc2cccc(C(F)(F)F)c2)cc1 | 6.17%
COCCNc1nc2nonc2nc1N(C)Cc1ccc(C)cc1 | 2.88%
O=C(CCCN1C(=O)c2cccc3cccc(c23)C1=O)N1CCN(Cc2ccc3c(c2)OCO3)CC1 | 53.9% (active)
CC1CN(CCCOc2ccccc2-c2ccccc2)CC(C)O1 (stereo unspecified) | 88.7% (active)
CN1CC(c2ccccc2)C2(COc3ccccc3C2=O)C12C(=O)Nc1ccccc12 (stereo unspecified) | 62.6% (active)

Compound | inhibition
O=C1CN(C(=O)CN2C(=O)NC3(CCCCC3)C2=O)c2ccccc2N1 | -5.28%
S=C(NCc1ccc2c(c1)OCO2)NCc1ccco1 | 8.29%
COc1ccc(OCC(O)CNC(=O)Nc2ccc(Cl)cc2)cc1 (stereo unspecified) | -4.73%
CCCNC(=O)c1ccc(Cl)c(Cl)c1 | -4.03%
CCn1cc(C(=O)NCC2CCCO2)c(=O)c2cc(S(=O)(=O)N3CCCCC3)ccc21 (stereo unspecified) | 10.9%
O=C(O)c1cccc(NC(=S)N/N=C/c2c[nH]c3ccccc23)c1 | -4.34%
CCC(=O)/C=C1\Sc2ccccc2N1CC | 3.43%
O=C(CSCc1ccc(Cl)cc1)N1CCCCC1 | -3.7%
COCC(=O)N=Nc1c(O)[nH]c2ccccc12 | -1.1%
CCN1CCN(CC(=O)c2cc(OC)c(OC)c(OC)c2)CC1 | -5.32%
S=c1[nH]ccn1-c1ccc(Cl)cc1 | -8.82%
CC(=O)c1cnc(-c2ccccc2)s1 | -5.94%
COC(=O)CN1C(=O)N/C(=C/c2ccc(OC)c(C)c2OC)C1=O | -9.01%
CC(C)C(=O)Nc1cccc(NC(=S)NC(=O)C(c2ccccc2)c2ccccc2)c1 | 100% (active)
CCN(CC(=O)NC(=O)NCc1ccccc1)Cc1nc2ccccc2c(=O)[nH]1 | -3.9%
COc1ccc(C(CCN(Cc2ccc(OC)c(OC)c2)C(=O)CCl)c2ccccc2)cc1 (stereo unspecified) | 100% (active)
CCN(c1ccccc1)S(=O)(=O)c1ccc(C(=O)Nc2nccs2)cc1 | 72.2% (active)
Cc1ccc(C)c(NC(=O)CCC(=O)N/N=C2/CC(=O)CC(C)(C)C2)c1 | -2.4%
S=C(Cc1ccc(Cl)cc1)N1CCOCC1 | 1.84%
CSc1nc2c(c(=O)[nH]1)C(c1cccc(Cl)c1Cl)CC(=O)N2 (stereo unspecified) | -5.68%
COc1cccc(NC(=O)c2ccc3c(SCC(=O)O)c4c(nc3c2)CCCC4)c1 | 7.5%

Compound | inhibition
Cc1ccccc1NS(=O)(=O)CCCCC(Cl)(Cl)Cl | 5.47%
CCOc1cc(/C=N/NC(=O)c2ccc(CSc3nncn3C)cc2)ccc1OCC(=O)N1CCOCC1 | -1.61%
COc1ccc(C)cc1NC(=S)Nc1ccccc1SC | 5.88%
COc1cc(OC)cc(-c2nc(=S)n3ccsc3n2)c1 | -3.3%
CC(Oc1ccccc1)C(=O)NN1Cc2ccccc2C1=N (stereo unspecified) | -3.38%
CC(NC(=O)c1ccc(N2CCNCC2)c([N+](=O)[O-])c1)C12CC3CC(CC(C3)C1)C2 (stereo unspecified) | 7.22%
N=C1C(c2nc3ccccc3s2)=C(O)CN1NC(=O)c1ccc([N+](=O)[O-])cc1 | -3.94%
CCOC(=O)N1CCN(C(=O)Cn2cnc3ccccc3c2=O)CC1 | -4.19%
Cc1cc(NS(=O)(=O)c2ccc(NC(=S)NC(=O)c3ccc(F)cc3Cl)cc2)no1 | 48.3%
Cc1ccc(S(=O)(=O)N(C)C)cc1NC(=O)COC(=O)C1COc2ccccc2O1 (stereo unspecified) | 4.18%
N#Cc1nc(COc2ccc(-c3ccccc3)cc2)oc1NCc1cccnc1 | 7.49%
Fc1ccc2[nH]c3c(N4CCN(Cc5ccc6c(c5)OCO6)CC4)ncnc3c2c1 | 77.8% (active)
CC(C)c1nc(-c2ccccn2)no1 | -3.52%
Cn1c(=O)n(C)c2cc(S(=O)(=O)N3CCCc4ccccc43)ccc21 | 47.6%
CC1=C/C(=N\S(=O)(=O)c2ccccc2)C(C(C)C)=CC1=O | -0.21%
CCOc1cc(NC(=S)NCCCN(C)C)c(OCC)cc1NC(=O)C1CC1 | -0.62%
COc1ccccc1NC(=O)C[n+]1ccccc1 | -3.72%
S=C(NCCc1ccccc1)N1CCn2cccc2C1c1ccncc1 (stereo unspecified) | 81.9% (active)
O=C(CSc1ccccc1)Nc1cc(Cl)ccc1Oc1ccccc1 | 14.8%
